# Source: PubChem BioAssay (EPA / NIEHS)
# Records with an inconclusive call do not appear. Active and inactive are the calls of the source. The calls were made as follows: active = hit-call score of the fitted dose curve at least 0.9, where 1 is the maximum; inconclusive = response in the unintended direction; inactive = score below 0.9.
# Assay: TOX21_p53_BLA_p2_viability: Viability Assessment in the Tox21 HCT-116 p53 Agonism Beta-lactamase Assay, Phase 2 (AID 2283591);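 also: compound exposure lasted 16 h at 37 °C; actives lower the ATP signal meaning cytotoxicity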
# Method in brief: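 Cytotoxicity readout: CellTiter-Glo ATP luminescence, 30 min at room temperature, after the beta-lactamase read. Cells were HCT116 exposed 16 h at 37C to compounds pin-transferred at 217-fold dilution from DMSO stocks.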
row,Structure (SMILES),outcome
1,O=C(Cl)c1cc(C(=O)Cl)cc(C(=O)Cl)c1,inactive
2,COC(=O)c1cc(Cl)ccc1[N+](=O)[O-],inactive
3,O=C1c2ccccc2C(=O)C1c1nc2ccccc2c(Br)c1O,inactive
4,C/C=C\C/C=C/CCCCCCCCOC(C)=O,inactive
5,Cc1cccc(N(C)C(=S)Oc2ccc3ccccc3c2)c1,inactive
6,CCc1ccc2c(c1)C(=O)c1ccccc1C2=O,inactive
7,COc1ccc(C(Cl)=C(c2ccc(OC)cc2)c2ccc(OC)cc2)cc1,inactive
8,CCCCCC/C=C\CCCCCCCC(=O)O,inactive
9,CCC(C)C=O (centres undefined),inactive
10,O=c1[nH]nc(-c2ccc([N+](=O)[O-])o2)o1,inactive
11,CC1=CC[C@H](C(C)C)C=C1,inactive
12,NCCCN1CCN(CCCN)CC1,inactive
13,COCC(C)N (centres undefined),inactive
14,COCCOCCOCCOCCOC,inactive
